{"source": "PubChem BioAssay (NCATS)", "note": "Records with an inconclusive call do not appear. Unmarked numbers belong to inactive results. The source made the active and inactive calls. Calls come from the whole dose curve; as a rule, active = well fitted cell-killing curve with a large enough effect; inconclusive = small, poorly fitted or top-dose-only effect, or effect the other way; inactive = no such curve, though single readings can be large or run the other way."}
{"test": "Quantitative High-Throughput drug screen in 47 multiple myeloma cell lines against the NCATS MIPE library collection: KMS11_JCRBsus cell viability assay (AID 1919873); note: nearly all actives have a fitted effect of over 50% in size; note: potency is the fitted concentration of half-maximal effect;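 for viability (% of control): 100% = DMSO-only wells and 0% = media-only wells without cells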", "conditions": "KMS11 myeloma viability, CellTiter-Glo ATP luminescence, 48 h; series mostly up to 45.8 µM; viability (% of control): at the top concentration", "method_in_brief": "(§1)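 qHTS format: cells plated (500/well), pin-dosed with MIPE 4.0 compounds, kept 48 h at 37 °C. Readout was CellTiter-Glo luminescence, median RLU.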", "units": {"viability (% of control)": "%"}}
{"compound": "CC1C(=O)OC2C(O)C34C5CC(C(C)(C)C)C36C(OC(=O)C6O)OC4(C(=O)O5)C12O", "note": "(configuration not stated)", "viability (% of control)": 110}
{"compound": "C[C@@H](O)[C@H]1C(=O)N2C(C(=O)OCOC(=O)C(C)(C)C)=C(SC3CN(C4=NCCS4)C3)[C@H](C)[C@H]12", "viability (% of control)": 96.8}
{"compound": "C[C@@H]1C[C@H]2[C@@H]3CCC4=CC(=O)C=C[C@]4(C)[C@@]3(F)[C@@H](O)C[C@]2(C)[C@@]1(O)C(=O)CO", "Potency": "0.0132 µM (active)"}
{"compound": "O=c1[nH]c(=O)n([C@H]2C[C@@H](O)[C@@H](CO)O2)cc1I", "Potency": "2.09 µM (active)"}
{"compound": "C[C@]12C=CC(=O)C=C1CC[C@@H]1[C@@H]2[C@@H](O)C[C@@]2(C)[C@@H]1CC[C@]2(O)C(=O)CO", "Potency": "0.0935 µM (active)"}
{"compound": "CN1CCN2c3ncccc3Cc3ccccc3C2C1", "note": "(configuration not stated)", "viability (% of control)": 102}
{"compound": "N#CC(c1ccnc(NCCc2cccnc2)n1)c1nc2ccccc2s1", "note": "(configuration not stated)", "Potency": "11.8 µM (active)"}
{"compound": "CN1CCN(c2ncc(-c3cc(Cl)cc(Cl)c3Cl)c(N)n2)CC1", "viability (% of control)": 98.5}
{"compound": "NC(=O)c1ccc(N(C(N)=O)c2c(F)cccc2F)nc1-c1ccc(F)cc1F", "viability (% of control)": 70.8}
{"compound": "CCC[C@H](Nc1nc(-c2ccc(NC(=O)NCC)c(OC)c2)ncc1C)c1cccnc1", "Potency": "0.0012 µM (active)"}
{"compound": "CC1(C)[C@H]2CC[C@]3(C)[C@@H](C(=O)C=C4[C@@H]5C[C@@](C)(C(=O)O)CC[C@]5(C)CC[C@]43C)[C@@]2(C)CC[C@@H]1O", "viability (% of control)": 105}
{"compound": "CC[C@H](NC(=O)[C@H](C)NC)C(=O)N1C[C@@H](O)C[C@H]1Cc1c(-c2[nH]c3cc(F)ccc3c2C[C@H]2C[C@H](O)CN2C(=O)[C@H](CC)NC(=O)[C@H](C)NC)[nH]c2cc(F)ccc12", "viability (% of control)": 121}
{"compound": "COc1cc(C=CC(=O)O)ccc1O", "viability (% of control)": 132}
{"compound": "Cc1ccccc1-n1c(Cn2nc(-c3cccc(O)c3)c3c(N)ncnc32)nc2cccc(C)c2c1=O", "Potency": "6.62 µM (active)"}
{"compound": "Cc1ccc2c(=O)c3cccc(CC(=O)O)c3oc2c1C", "viability (% of control)": 104}
{"compound": "O=C(NCCCCN1CCOCC1)c1cc2ccccc2o1", "viability (% of control)": 112}
{"compound": "Cc1[nH]c(C=C2C(=O)Nc3ccc(S(=O)(=O)N(C)c4cccc(Cl)c4)cc32)c(C)c1C(=O)N1CCN(C)CC1", "Potency": "11.8 µM (active)"}
{"compound": "N[C@@H](CC(=O)N1CCn2c(nnc2C(F)(F)F)C1)Cc1cc(F)c(F)cc1F", "viability (% of control)": 99}
{"compound": "O=C(Nc1ccc(OC(F)(F)F)cc1)c1sccc1NCc1ccnc2ccccc12", "Potency": "7.43 µM (active)"}
{"compound": "CN1c2ccccc2C(=O)N2CCc3c([nH]c4ccccc34)C21", "note": "(configuration not stated)", "Potency": "2.96 µM (active)"}
{"compound": "O=C(NC[C@H](O)CO)c1ccncc1Nc1ccc(I)cc1F", "Potency": "2.64 µM (active)"}
{"test": "Quantitative High-Throughput drug screen in 47 multiple myeloma cell lines against the NCATS MIPE library collection: KMS28BM_JCRB cell viability assay (AID 1919874); note: nearly all actives have a fitted effect of over 35% in size; note: potency is the fitted concentration of half-maximal effect", "conditions": "CellTiter-Glo ATP, 48 h; series mostly up to 45.8 µM; viability, % of control: at the top concentration", "method_in_brief": "as §1", "units": {"viability, % of control": "%"}}
{"compound": "CC1C(=O)OC2C(O)C34C5CC(C(C)(C)C)C36C(OC(=O)C6O)OC4(C(=O)O5)C12O", "note": "(configuration not stated)", "viability, % of control": 134}
{"compound": "CN(C)CC[C@H](CSc1ccccc1)Nc1ccc(S(=O)(=O)NC(=O)c2ccc(N3CCN(Cc4ccccc4-c4ccc(Cl)cc4)CC3)cc2)cc1[N+](=O)[O-]", "Potency": "1.87 µM (active)"}
{"compound": "C[C@@H]1C[C@H]2[C@@H]3CCC4=CC(=O)C=C[C@]4(C)[C@@]3(F)[C@@H](O)C[C@]2(C)[C@@]1(O)C(=O)CO", "viability, % of control": 98.8}
{"compound": "O=c1[nH]c(=O)n([C@H]2C[C@@H](O)[C@@H](CO)O2)cc1I", "viability, % of control": 115}
{"compound": "C[C@]12C=CC(=O)C=C1CC[C@@H]1[C@@H]2[C@@H](O)C[C@@]2(C)[C@@H]1CC[C@]2(O)C(=O)CO", "viability, % of control": 99.3}
{"compound": "CN1CCN2c3ncccc3Cc3ccccc3C2C1", "note": "(configuration not stated)", "viability, % of control": 109}
{"compound": "N#CC(c1ccnc(NCCc2cccnc2)n1)c1nc2ccccc2s1", "note": "(configuration not stated)", "Potency": "26.4 µM (active)"}
{"compound": "CN1CCN(c2ncc(-c3cc(Cl)cc(Cl)c3Cl)c(N)n2)CC1", "viability, % of control": 82}
{"compound": "NS(=O)(=O)c1cc(Cl)c(Cl)c(S(N)(=O)=O)c1", "viability, % of control": 112}
{"compound": "CCN(CC)CCCCNc1nc2cc(Cl)c(Cl)cc2nc1-c1ccc(-c2cccs2)s1", "Potency": "7.43 µM (active)"}
{"compound": "CC(=O)NCCC(=O)N[C@@H](CCC(N)=O)C(=O)N[C@@H](CO)C(=O)N[C@@H](CCC(N)=O)C(=O)N[C@@H](CCC(N)=O)C(=O)N[C@H](C(=O)N[C@@H](Cc1ccccc1)C(=O)N[C@]1(C)CCCCCCC=CCCC[C@@](C)(C(=O)N[C@@H](CCC(N)=O)C(=O)N[C@@H](CC(N)=O)C(N)=O)NC(=O)[C@H](CC(C)C)NC(=O)[C@H](CC(C)C)NC(=O)[C@@H](CCCNC(=N)N)NC(=O)[C@H](Cc2c[nH]c3ccccc23)NC(=O)[C@H](CC(C)C)NC(=O)[C@H](CC(N)=O)NC1=O)[C@H](C)O", "viability, % of control": 104}
{"compound": "CC1(C)[C@H]2CC[C@]3(C)[C@@H](C(=O)C=C4[C@@H]5C[C@@](C)(C(=O)O)CC[C@]5(C)CC[C@]43C)[C@@]2(C)CC[C@@H]1O", "viability, % of control": 135}
{"compound": "COc1cc(C=CC(=O)O)ccc1O", "viability, % of control": 126}
{"compound": "Cc1ccccc1-n1c(Cn2nc(-c3cccc(O)c3)c3c(N)ncnc32)nc2cccc(C)c2c1=O", "Potency": "7.43 µM (active)"}
{"compound": "O=C(NCCCCN1CCOCC1)c1cc2ccccc2o1", "viability, % of control": 111}
{"compound": "N[C@@H](CC(=O)N1CCn2c(nnc2C(F)(F)F)C1)Cc1cc(F)c(F)cc1F", "Potency": "4.69 µM (active)"}
{"compound": "COc1ccnc(CS(=O)c2nc3ccc(OC(F)F)cc3[nH]2)c1OC", "note": "(configuration not stated)", "viability, % of control": 113}
{"compound": "COc1cccc(OC)c1-c1cc(C(=O)NC2(C(=O)O)C3CC4CC(C3)CC2C4)nn1-c1ccnc2cc(Cl)ccc12", "note": "(configuration not stated)", "viability, % of control": 114}
{"compound": "O=C(NC[C@H](O)CO)c1ccncc1Nc1ccc(I)cc1F", "viability, % of control": 88.7}
{"compound": "CCOC(=O)N1CCN([N+]([O-])=NOc2cc(ON=[N+]([O-])N3CCN(C(=O)OCC)CC3)c([N+](=O)[O-])cc2[N+](=O)[O-])CC1", "Potency": "7.43 µM (active)"}
{"compound": "COc1ccc(Cn2ccc3ccc(C(=O)NO)cc32)cc1", "viability, % of control": 93.7}
